Targets with the largest changes are over-represented here; the source holds about 21,000 in all.
Compound: Cc1cc(ccc1-c1ccccc1)C(=O)N1CCCN(CC1)C(=O)CCl [compound 10]
Assay: probe-labelled cysteine peptide fold change vs DMSO (competition) (log2 fold change); higher = less target engagement (more negative = stronger competition)
Settings: THP-1, incubation time: 4 h
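Note: competitive profiling in live THP-1 cells: cysteine peptides tagged with an iodoacetamide desthiobiotin (IA-DTB) probe, intensity after compound treatment relative to DMSO-treated cells.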

Chain of UniProt Q8IWF6 (Q8IWF6 whole entry): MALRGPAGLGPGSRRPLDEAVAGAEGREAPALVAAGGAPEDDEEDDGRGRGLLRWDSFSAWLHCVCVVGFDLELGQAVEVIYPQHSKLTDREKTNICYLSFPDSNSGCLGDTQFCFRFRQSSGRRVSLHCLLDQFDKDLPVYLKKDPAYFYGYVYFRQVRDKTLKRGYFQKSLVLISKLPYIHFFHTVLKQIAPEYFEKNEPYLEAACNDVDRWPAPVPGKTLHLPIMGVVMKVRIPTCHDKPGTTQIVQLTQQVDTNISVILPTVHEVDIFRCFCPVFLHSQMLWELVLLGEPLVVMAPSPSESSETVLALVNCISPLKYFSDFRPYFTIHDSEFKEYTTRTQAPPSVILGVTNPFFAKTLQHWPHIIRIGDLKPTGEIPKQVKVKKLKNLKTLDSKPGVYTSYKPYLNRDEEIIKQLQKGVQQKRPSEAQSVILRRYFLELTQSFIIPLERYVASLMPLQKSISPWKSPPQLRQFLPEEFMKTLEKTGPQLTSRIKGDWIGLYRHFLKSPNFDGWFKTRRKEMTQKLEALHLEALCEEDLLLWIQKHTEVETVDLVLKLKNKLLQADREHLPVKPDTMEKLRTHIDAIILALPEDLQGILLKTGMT
Chain of UniProt Q86YQ8 (Q86YQ8 whole entry, looked up): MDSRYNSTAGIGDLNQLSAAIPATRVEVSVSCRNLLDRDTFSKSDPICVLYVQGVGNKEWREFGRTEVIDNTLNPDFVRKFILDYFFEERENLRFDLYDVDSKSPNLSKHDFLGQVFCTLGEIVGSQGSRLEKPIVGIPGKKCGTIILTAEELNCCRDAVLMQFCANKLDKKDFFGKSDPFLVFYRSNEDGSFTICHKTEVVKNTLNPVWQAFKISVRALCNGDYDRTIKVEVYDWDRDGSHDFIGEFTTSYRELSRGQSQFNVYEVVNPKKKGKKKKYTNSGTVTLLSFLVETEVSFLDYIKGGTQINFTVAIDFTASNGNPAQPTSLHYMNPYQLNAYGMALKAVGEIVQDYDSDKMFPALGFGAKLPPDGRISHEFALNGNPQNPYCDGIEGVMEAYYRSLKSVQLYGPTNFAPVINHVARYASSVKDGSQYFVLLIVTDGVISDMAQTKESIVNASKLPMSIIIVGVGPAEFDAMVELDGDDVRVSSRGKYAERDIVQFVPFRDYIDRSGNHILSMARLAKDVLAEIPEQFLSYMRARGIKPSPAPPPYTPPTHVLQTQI
Chain of UniProt Q9GZR7 (Q9GZR7 whole entry, looked up): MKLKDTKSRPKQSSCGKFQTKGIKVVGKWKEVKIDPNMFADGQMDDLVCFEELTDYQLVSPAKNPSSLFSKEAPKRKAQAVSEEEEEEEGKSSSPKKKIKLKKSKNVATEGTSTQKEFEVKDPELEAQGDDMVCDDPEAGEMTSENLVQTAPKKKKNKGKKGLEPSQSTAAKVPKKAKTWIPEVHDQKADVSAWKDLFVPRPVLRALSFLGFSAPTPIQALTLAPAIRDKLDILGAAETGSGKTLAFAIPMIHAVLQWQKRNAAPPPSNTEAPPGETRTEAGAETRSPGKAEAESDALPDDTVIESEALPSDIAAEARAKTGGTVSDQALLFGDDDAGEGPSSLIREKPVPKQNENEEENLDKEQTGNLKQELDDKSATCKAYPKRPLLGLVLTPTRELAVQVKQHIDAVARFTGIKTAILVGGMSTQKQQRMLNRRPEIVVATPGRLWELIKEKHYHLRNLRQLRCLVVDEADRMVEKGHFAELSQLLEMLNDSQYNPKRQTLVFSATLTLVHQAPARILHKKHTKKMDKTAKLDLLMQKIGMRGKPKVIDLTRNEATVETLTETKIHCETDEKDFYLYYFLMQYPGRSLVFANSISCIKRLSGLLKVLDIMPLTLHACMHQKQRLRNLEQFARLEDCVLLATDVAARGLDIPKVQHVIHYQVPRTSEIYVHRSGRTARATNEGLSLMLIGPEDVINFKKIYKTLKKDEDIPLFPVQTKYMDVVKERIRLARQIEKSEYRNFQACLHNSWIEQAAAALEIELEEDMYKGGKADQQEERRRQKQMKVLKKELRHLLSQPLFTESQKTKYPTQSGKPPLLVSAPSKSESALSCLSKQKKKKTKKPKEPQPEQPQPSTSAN
Chain of UniProt Q9UBR2 (Q9UBR2 whole entry, looked up): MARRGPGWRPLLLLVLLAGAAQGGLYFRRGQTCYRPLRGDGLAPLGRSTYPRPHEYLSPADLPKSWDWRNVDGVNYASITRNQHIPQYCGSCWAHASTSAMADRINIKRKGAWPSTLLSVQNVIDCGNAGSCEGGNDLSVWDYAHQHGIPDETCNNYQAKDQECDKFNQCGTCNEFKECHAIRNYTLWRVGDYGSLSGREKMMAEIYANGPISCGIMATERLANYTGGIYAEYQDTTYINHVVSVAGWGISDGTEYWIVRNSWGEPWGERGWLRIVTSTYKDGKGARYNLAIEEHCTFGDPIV
Chain of UniProt Q9Y238 (Q9Y238 whole entry): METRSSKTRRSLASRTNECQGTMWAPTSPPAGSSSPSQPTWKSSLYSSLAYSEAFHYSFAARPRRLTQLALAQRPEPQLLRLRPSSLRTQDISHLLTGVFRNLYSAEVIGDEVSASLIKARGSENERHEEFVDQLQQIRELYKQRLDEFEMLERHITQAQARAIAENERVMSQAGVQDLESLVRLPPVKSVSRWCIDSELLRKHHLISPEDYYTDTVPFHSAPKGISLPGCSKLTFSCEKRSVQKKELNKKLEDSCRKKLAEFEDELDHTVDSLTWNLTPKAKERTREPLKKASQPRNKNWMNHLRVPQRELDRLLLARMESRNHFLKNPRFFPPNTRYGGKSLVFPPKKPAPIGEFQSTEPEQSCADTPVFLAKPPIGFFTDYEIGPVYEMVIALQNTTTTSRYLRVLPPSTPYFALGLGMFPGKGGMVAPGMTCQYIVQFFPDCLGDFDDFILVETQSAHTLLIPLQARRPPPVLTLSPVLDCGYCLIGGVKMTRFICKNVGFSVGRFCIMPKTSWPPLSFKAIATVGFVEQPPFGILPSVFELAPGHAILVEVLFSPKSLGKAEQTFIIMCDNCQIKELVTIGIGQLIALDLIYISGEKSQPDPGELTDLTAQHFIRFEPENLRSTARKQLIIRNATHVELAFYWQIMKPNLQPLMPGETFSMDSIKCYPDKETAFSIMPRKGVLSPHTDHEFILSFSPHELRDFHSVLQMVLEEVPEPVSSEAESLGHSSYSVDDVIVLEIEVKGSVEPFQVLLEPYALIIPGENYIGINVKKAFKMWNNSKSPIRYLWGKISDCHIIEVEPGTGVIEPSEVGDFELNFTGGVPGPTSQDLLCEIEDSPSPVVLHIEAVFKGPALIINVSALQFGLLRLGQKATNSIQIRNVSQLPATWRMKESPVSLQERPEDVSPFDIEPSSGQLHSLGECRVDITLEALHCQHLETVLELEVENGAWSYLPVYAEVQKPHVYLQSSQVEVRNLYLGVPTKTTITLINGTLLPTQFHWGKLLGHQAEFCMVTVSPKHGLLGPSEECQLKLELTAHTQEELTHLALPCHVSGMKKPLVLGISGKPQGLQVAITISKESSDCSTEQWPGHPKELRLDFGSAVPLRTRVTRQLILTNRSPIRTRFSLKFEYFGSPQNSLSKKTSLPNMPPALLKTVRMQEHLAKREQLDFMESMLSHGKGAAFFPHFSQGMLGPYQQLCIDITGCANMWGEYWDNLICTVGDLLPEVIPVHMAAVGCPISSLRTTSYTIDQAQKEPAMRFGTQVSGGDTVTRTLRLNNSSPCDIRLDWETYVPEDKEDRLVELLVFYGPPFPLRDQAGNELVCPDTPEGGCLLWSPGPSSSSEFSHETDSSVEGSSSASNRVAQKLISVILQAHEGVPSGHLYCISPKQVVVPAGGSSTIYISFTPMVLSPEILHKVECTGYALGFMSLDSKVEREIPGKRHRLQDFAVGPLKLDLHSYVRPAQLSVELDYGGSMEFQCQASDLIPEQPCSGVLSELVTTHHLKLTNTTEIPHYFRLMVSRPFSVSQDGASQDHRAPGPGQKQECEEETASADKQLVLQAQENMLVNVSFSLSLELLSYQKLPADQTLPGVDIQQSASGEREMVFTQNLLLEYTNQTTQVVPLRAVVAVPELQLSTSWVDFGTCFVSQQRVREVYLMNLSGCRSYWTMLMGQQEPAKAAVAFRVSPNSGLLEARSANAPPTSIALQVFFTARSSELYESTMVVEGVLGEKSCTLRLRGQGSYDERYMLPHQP
Chain of UniProt P32321 (P32321 whole entry, looked up): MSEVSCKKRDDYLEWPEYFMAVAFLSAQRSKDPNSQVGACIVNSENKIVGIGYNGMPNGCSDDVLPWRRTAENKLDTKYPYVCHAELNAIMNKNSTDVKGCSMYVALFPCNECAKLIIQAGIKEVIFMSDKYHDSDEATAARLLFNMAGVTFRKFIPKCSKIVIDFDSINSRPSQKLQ
Chain of UniProt O95865 (O95865 whole entry, looked up): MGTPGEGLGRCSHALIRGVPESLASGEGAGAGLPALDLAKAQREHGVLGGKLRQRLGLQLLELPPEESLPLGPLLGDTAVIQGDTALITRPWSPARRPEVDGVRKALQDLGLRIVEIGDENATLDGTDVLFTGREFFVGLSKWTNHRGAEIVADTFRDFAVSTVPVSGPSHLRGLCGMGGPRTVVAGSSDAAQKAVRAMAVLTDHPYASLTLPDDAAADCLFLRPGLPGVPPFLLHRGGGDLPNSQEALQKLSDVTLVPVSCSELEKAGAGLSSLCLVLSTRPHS
Chain of UniProt Q16698 (Q16698 whole entry, looked up): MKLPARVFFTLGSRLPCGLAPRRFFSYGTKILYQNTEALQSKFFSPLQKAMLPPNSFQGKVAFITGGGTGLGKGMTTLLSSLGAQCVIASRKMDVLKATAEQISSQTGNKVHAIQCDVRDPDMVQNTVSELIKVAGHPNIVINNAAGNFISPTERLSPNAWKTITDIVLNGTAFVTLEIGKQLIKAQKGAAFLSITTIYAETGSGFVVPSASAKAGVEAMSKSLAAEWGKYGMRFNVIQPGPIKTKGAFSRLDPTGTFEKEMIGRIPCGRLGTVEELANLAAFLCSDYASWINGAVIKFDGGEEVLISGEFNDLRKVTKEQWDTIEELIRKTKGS

Target	probe-labelled cysteine peptide fold change (10 µM)	probe-labelled cysteine peptide fold change (50 µM)
CTDP1_Q9Y5B0_277_ILSRDECIDPFSK (UniProt Q9Y5B0)	-0.0626	-0.31
DNAJC7_Q99615_58_AIDMCPK (UniProt Q99615)	0.162	0.0415
CRIP1_P50238_56_TLTSGGHAEHEGKPYCNHPCYAAMFGPK (UniProt P50238)	-0.447	-1.41
DCAF12_Q5T6F0_253_EDTNPDNCK (UniProt Q5T6F0)	-0.303	-0.538
DDX46_Q7L014_646_ASYPCMSLHGGIDQYDR (UniProt Q7L014)	-0.0173	0.231
CRYL1_Q9Y2S2_125_VILSSSTSCLMPSK (UniProt Q9Y2S2)	-0.0791	-0.537
CRIP1_P50238_52+56_PYCNHPCYAAMFGPK (UniProt P50238)	0.0432	-0.424
DDX10_Q13206_196_INNINILVCTPGR (UniProt Q13206)	0.0926	0.195
COA7_Q96BR5_187_ACDLGHIWACANASR (UniProt Q96BR5)	0.0578	0.0556
CTNNB1_P35222_466_AGDREDITEPAICALR (UniProt P35222)	0.16	1.07
CMIP_Q8IY22_363_NGCQQPCDR (UniProt Q8IY22)	-0.29	-1.18
DDX52_Q9Y2R4_342_TGFRDQLASIFLACTSHK (UniProt Q9Y2R4)	0.00973	0.189
COMP_P49747_371_GDACDDDIDGDR (UniProt P49747)	-1.61	-0.768
CTSZ_Q9UBR2_164_DQECDK (UniProt Q9UBR2)	-0.0913	-0.207
DHX16_O60231_932_VEVGLSSCQGDYIR (UniProt O60231)	-0.184	0.119
DDX27_Q96GQ7_259_DICACAATGTGK (UniProt Q96GQ7)	0.0194	-0.0602
DBR1_Q9UK59_347_VPCNFSVTAACYDPSKPQTQMQLIHR (UniProt Q9UK59)	-0.109	-0.299
DDX59_Q5T1V6_453_LFKPPVLVFVDCK (UniProt Q5T1V6)	-0.33	-1.68
CMTR1_Q8N1G2_794_DSTFDLPADSIAPFHICYYGR (UniProt Q8N1G2)	0.205	0.653
CRIP2_P52943_150_DWHRPCLR (UniProt P52943)	0.923	1.04
CTPS2_Q9NRF8_299_ICSIALVGK (UniProt Q9NRF8)	-0.0254	0.193
CORO1A_P31146_332_GLEVNKCEIAR (UniProt P31146)	-0.447	-1.1

Target	probe-labelled cysteine peptide fold change (10 µM)	probe-labelled cysteine peptide fold change (50 µM)
CRYZ_Q08257_45_VHACGVNPVETYIR (UniProt Q08257)	0.0503	-0.01
DGKE_P52429_167_TVHDECMK (UniProt P52429)	-0.082	-0.168
CPPED1_Q9BRF8_88_FFVLCGDLIHAMPGKPWR (UniProt Q9BRF8)	-0.0653	-0.191
DNAJA3_Q96EY1_236_EFTVNIMDTCER (UniProt Q96EY1)	-0.1	-0.195
DDX54_Q8TDD1_389_CSTLIVTDLAAR (UniProt Q8TDD1)	0.1	0.184
CTNND1_O60716_618_YQEAAPNVANNTGPHAASCFGAK (UniProt O60716)	-0.274	-0.78
CRYZL1_O95825_302_YLCILK (UniProt O95825)	-0.195	-0.442
DEF6_Q9H4E7_266_GIIPLDAHCCVEVLPDRDGKR (UniProt Q9H4E7)	0.106	-0.227
DECR1_Q16698_86_GMTTLLSSLGAQCVIASR (UniProt Q16698)	0.251	0.213
DENND4A_Q7Z401_35_PLEEEIHFNDACHK (UniProt Q7Z401)	-0.0984	-0.131
DCAF13_Q9NV06_215_FNPIETFLLGSCASDR (UniProt Q9NV06)	0.105	-0.0461
DDX24_Q9GZR7_599_SLVFANSISCIK (UniProt Q9GZR7)	0.147	0.498
DHX57_Q6P158_644_LLYCTTGVLLR<|>DHX29_Q7Z478_678_LLYCTTGVLLR (UniProt Q7Z478+Q6P158)	-0.0914	0.172
DDX5_P17844_170_TLSYLLPAIVHINHQPFLERGDGPICLVLAPTR (UniProt P17844)	0.236	0.565
CRELD2_Q6UXH1_166_QGDGSCR (UniProt Q6UXH1)	-0.195	-0.265
DENND6A_Q8IWF6_130_VSLHCLLDQFDK (UniProt Q8IWF6)	0.295	1.1
DCXR_Q7Z4W1_58_ECPGIEPVCVDLGDWEATER (UniProt Q7Z4W1)	0.125	0.231
DNMT1_P26358_353+356_CIQCGQYLDDPDLK (UniProt P26358)	0.138	-0.0723
CTPS1_P17812_30_SCGLHVTSIK (UniProt P17812)	0.14	0.147
CNOT4_O95628_175_AIQCVNNVVVDGR (UniProt O95628)	-0.0308	-0.303
DESI1_Q6ICB0_108_GEAYNLFEHNCNTFSNEVAQFLTGR (UniProt Q6ICB0)	-0.076	-1.61
DDX17_Q92841_319_CTYLVLDEADRMLDMGFEPQIR (UniProt Q92841)	0.023	-0.374

Target	probe-labelled cysteine peptide fold change (10 µM)	probe-labelled cysteine peptide fold change (50 µM)
DENND4B_O75064_652_HAALEFFDSCVEK (UniProt O75064)	0.0262	0.235
COLGALT1_Q8NBJ5_283_QAEVQMYVCNK (UniProt Q8NBJ5)	0.265	0.751
DCP2_Q8IU60_391_KLQDNFETDAVYDLPSSSEDQLLEHAEGQPVACNGHCK (UniProt Q8IU60)	-0.353	-1.7
DMXL2_Q8TDJ6_1897_VGCPVLALEVLSK (UniProt Q8TDJ6)	0.0214	-0.0631
DNAJC7_Q99615_175_ALEFAPACHR (UniProt Q99615)	-0.118	-0.577
DNMT1_P26358_1476+1478_GVCSCVEAGK (UniProt P26358)	-1.56	< -5
COG1_Q8WTW3_318_LCSWFK (UniProt Q8WTW3)	-1.03	-2.3
DHRS4L2_Q6PKH6_86_KQQNVDQAVATLQGEGLSVTGTVCHVGK (UniProt Q6PKH6)	0.254	-0.306
DLEC1_Q9Y238_256_LEDSCR (UniProt Q9Y238)	0.773	1.66
CROT_Q9UKG9_166_MLFSTCK (UniProt Q9UKG9)	-0.0518	-0.0687
DDHD2_O94830_470_ESEFCSSSNTR (UniProt O94830)	-0.28	-0.538
COPA_P53621_1169_NPTDAYQLNYDMHNPFDICAASYR (UniProt P53621)	0.178	0.397
DENND3_A2RUS2_801_TECDLWHLMVK (UniProt A2RUS2)	-0.103	-0.116
DCAF8_Q5TAQ9_256_FLPNSGDSTLAMCAR (UniProt Q5TAQ9)	-0.0556	-0.22
CSMD2_Q7Z408-3_2_CDAHLR (UniProt Q7Z408)	0.077	-2.14
CUL7_Q14999_952_CQQGGIDTR (UniProt Q14999)	-0.417	-0.0198
DCTD_P32321_60_IVGIGYNGMPNGCSDDVLPWR (UniProt P32321)	0.155	-0.179
CTSG_P08311_142_AQEGLRPGTLCTVAGWGR (UniProt P08311)	-0.0347	-0.0423
CROT_Q9UKG9_584_SCPETDAEK (UniProt Q9UKG9)	-0.0249	0.181
DDX18_Q9NVP1_407_ANATVDGLEQGYVVCPSEK (UniProt Q9NVP1)	-0.401	0.698
DENND3_A2RUS2_1094_DTSTSFLAFQLLPEEEQLWAACAGR (UniProt A2RUS2)	1.07	1.16
CXXC1_Q9P0U4_564_VPADEVCGCPLVR (UniProt Q9P0U4)	0.111	-0.109

Target	probe-labelled cysteine peptide fold change (10 µM)	probe-labelled cysteine peptide fold change (50 µM)
CPNE8_Q86YQ8_196_SNEDGSFTICHK (UniProt Q86YQ8)	0.205	0.413
DDAH2_O95865_11_CSHALIR (UniProt O95865)	0.0326	0.0102
CYBB_P04839_369_IVGDWTEGLFNACGCDK (UniProt P04839)	-0.0879	0.149
DDX3X_O00571_128_WCDKSDEDDWSK (UniProt O00571)	-0.303	-1.35
DHX30_Q7L2E3_346_RPCTIQVPEPILR (UniProt Q7L2E3)	-0.647	-1.7
DHX30_Q7L2E3_673_GEPGGILCFLPGWQEIK (UniProt Q7L2E3)	0.357	0.169
CTNNB1_P35222_520_NLALCPANHAPLR (UniProt P35222)	-0.273	1.23
DCAF12L1_Q5VU92_150_LAQDQQGCGIHAIELNPSK (UniProt Q5VU92)	-0.214	-0.239
DDX5_P17844_200_STCIYGGAPK (UniProt P17844)	-0.0442	-0.0153
DIAPH3_Q9NSV4_663_IRPHEMTENCFWIK (UniProt Q9NSV4)	-0.0626	-0.468
DHX9_Q08211_777_VRPGFCFHLCSR (UniProt Q08211)	-0.231	-0.0284
CRELD2_Q6UXH1_120_SEYPDLFEWFCVK (UniProt Q6UXH1)	0.199	-0.0635
CSRP1_P21291_25_TVYFAEEVQCEGNSFHK (UniProt P21291)	2.29e-05	-0.0826
DIP2A_Q14689_6_GCPLEAAPLPAEVR (UniProt Q14689)	-0.41	-2.19
CSE1L_P55060_61_VCASVTFK (UniProt P55060)	-0.071	0.0214
DIAPH1_O60610_1227_KAGCAVTSLLASELTK (UniProt O60610)	-0.218	-1.27
DGLUCY_Q7Z3D6-2_165_TTVPCVTHAGFCCPLVVTMRPIPK (UniProt Q7Z3D6)	0.017	-0.4
DNMT1_P26358_1339_ACQLSVVVDDKK (UniProt P26358)	-0.133	-1.16
CTSG_P08311_207_AAFKGDSGGPLLCNNVAHGIVSYGK (UniProt P08311)	-0.329	-0.817

Reference: the supplement of paper PMC12067093, “Discovery and optimisation of a covalent ligand for TRIM25 and its application to targeted protein ubiquitination” (Chemical Science, 2025)
